Reference: PubChem BioAssay AID1159506 (National Center for Advancing Translational Sciences (NCATS), 2015)
Whole data set: some 59,000 sequences, median the read-out near -0.00055, cut for the lowest 2% near -2. Many of the other results were omitted from the sample, so the lowest values are more common in it than they were.

Test: Identification of proteins required for the processing of the EWS-FLI1 nascent transcript;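 also: robust z of luciferase light less the median z of siRNAs with the same seed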
Settings: TC32 Ewing sarcoma NR0B1-luc vs CMV-luc (EWS-FLI1 target promoter against control promoter), 48 h; screened at 20 nM (by protocol)
Summary of the method: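 Readout: OneGlo luminescence, 48 h post-transfection, TC32-NR0B1-luc vs TC32-CMV-luc in parallel. siRNA 20 nM final, RNAiMax lipid, 600 cells/well; z-score-MAD transformed, then seed-adjusted.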

Row | Sequence | seed-corrected z-score
1 | UCCUGCUUCAUAUCUUCUG against C19orf66 | -3.54
2 | UCGUACUUUAAAGAUGUCC against CR1 | -0.43
3 | UAUUUGCGAAGUCAUGAGG against COPB1 | -3.25
4 | UUCCUUAGCAGGUAUCGCG against PDZD7 | 0.373
5 | UCUAGUAACUCCAUAAGUU against NAA20 | 0.8
6 | UCAUCAUCUUCUUCGAGGC against DCLRE1A | -2.16
7 | UUUCAUAGAAUCUAUCCAG against C20orf196 | 0.184
8 | UUCUCGAUUAAGAAGUUUC against C18orf21 | 0.33
9 | UUGAGUCUUAGCAAUGUGA against KIAA0895L | -0.000345
10 | UCAAGUGUAUCAGUUUUCG against KSR2 | 0.704
11 | UUAAUUGCUAUGUUGUUGG against NFS1 | -0.476
12 | UUUUUAAUGCCUUAUAGUC against TTLL13P | 1.17
13 | UCCAUAACCUGUUCUACGC against NFU1 | 0.244
14 | UCAUUUAGCUUUACCACCC against AHCYL1 | 0.0585
15 | ACAUAUACUGGUAACACUG against SH3GLB1 | -0.404
16 | UAAACUGCACUUUCCACGG against C12orf49 | -2.69
17 | UUAAAUACAGCUCCUGUUA against AQP11 | 0.0289
18 | UAGAAAGUCUUUACUAUGU against PIGA | -1.02
19 | UUAGGGAUGACGUGGGUGC against GRIN1 | -2.06
20 | UGGAGUAUGAGUCCCAUUC against MTPAP | -15.6
21 | UCUAGAUACUUAAUGGUGC against LAMP2 | 0.192
22 | UUGAGUGAGAAGAUCAGUG against PAH | -0.365

Row | Sequence | seed-corrected z-score
23 | AAACUGACCAUUCACUACC against DCAF12 | -10.7
24 | UAUUUCGAAAAUAAUCUCC against TMEM18 | -0.129
25 | UUCGAUCAAAAUACAAGGC against GLDN | -0.856
26 | AAGCAUAAAAGGUUCCUGU against IRF4 | 0.397
27 | UUCAAGUUUGUUCUCAGAC against GOLGA6L7P | -0.298
28 | AAAACGAUCAAAAUCUGUC against RPL14P1 | -3.16
29 | UUGUAUUCCCUUGUGGUCC against KHDRBS1 | -2.93
30 | UUGGGUUCGAUAUCUGCUU against CALML4 | 0.413
31 | AACAGUUUCUGCAUUCUUC against PARG | -0.336
32 | UUCUUUCAAAUUUCGGUUG against SOX13 | 0.262
33 | AUAGUAAAACCAAUUACCC against OR2J2 | -2.15
34 | AUCUUUCCCAGGUUUUUCG against ZNF669 | -2.19
35 | AAUGAAGCAGUUCAUAAGC against ST3GAL6 | 0.107
36 | UGACUGUCUUGCGUAUUUC against TTC21A | 0.856
37 | UGGAAUAUAAAACCCGUGC against FUNDC2P2 | -0.0349
38 | AAACUAUACACGGUCGUCC against RFESD | -0.265
39 | UGUUGACAAACCAUCUUUC against PDPN | 0.381
40 | AAGGCAUCCAAGAAGCUCC against KCNK6 | 0.0975
41 | AAACUGUGCAAAAGUCUCU against APCDD1L-AS1 | -0.722
42 | AAGGGCAAAGGAGUGAGGC against LOC100289495 | -0.199
43 | UUCUCAAUGAUAUUAUGGG against SREBF2 | -0.569
44 | UCAUUGUUGAUUUGGUCUC against 3-Sep | 1.43

Row | Sequence | seed-corrected z-score
45 | UUUUUCCAUACUUCAAGCC against QRICH1 | -0.708
46 | AAGGUGUCGAUGUCCAUGG against MSLNL | -2.6
47 | UGCCCAAAUAGAAUUCUGU against RPL35A | -0.216
48 | AGCUGCUAAACUUUCAUCC against JAKMIP2 | -2.59
49 | UGUGGUUGAAGAGGCUUGU against TMEM39B | -2.3
50 | UCGAAGUUUACUGCGGUCC against HINFP | -2.19
51 | UUUCGAUCUCUGUUAAGCC against C2orf40 | 0.448
52 | UUCCGCAGCAAUGAUAGGC against TMEM132D | -0.636
53 | UCAGUUUUAGGAUAUAUAC against USP46-AS1 | 0.575
54 | UGACUGUUGCUCCACUUCC against SH2D3A | -0.425
55 | UAUUCUAUUGGGUCACUGG against DYDC2 | 0.409
56 | ACAAUGGAAAGCACCUUCC against RINL | 0.198
57 | UUAUGUCUCAUGAGUCGGU against ZNF548 | -0.149
58 | AUUGUGAUGAACCUCGUCC against ARHGAP40 | -0.617
59 | UUCCGUUUAAUUUCAACUG against BRCA2 | 0.32
60 | AACUCUAUCUUGUAAAGGC against ZKSCAN3 | 0.0258
61 | UUAUUAUGUAUGCAUCUGG against LINC00632 | -0.334
62 | UGUUCUUGUAUUUCGCUUG against ZBED9 | -0.528
63 | UUCUAUCAAAUAUCCUUUG against LOC400940 | -0.132
64 | UUCGAUCACCAUAUACUCC against KCNA3 | 0.36
65 | UCGCUGUCCUUUAAGAGGC against NKAIN4 | -0.183
66 | UCACGGUCAACAAAGUAGG against BRINP1 | -2.87

Row | Sequence | seed-corrected z-score
67 | UGCUCUAGCACAGUGUUCC against CCDC87 | -2.86
68 | AUCUGCAUAAUCCUUGUUG against COG2 | -2.77
69 | UCUCAGGACUUAUAGCUGG against CEACAM3 | 0.106
70 | UCCAUUACAAUCGACCUUU against PROK2 | -0.664
71 | AUAUUAAGCAGACAACUCC against DIRC2 | 0.227
72 | AUAGAAAACACCAAGAUUA against TMEM63A | 0.279
73 | UACAGUCAAAGCUCCGUUC against GFI1 | 1.42
74 | UAAGGUUAGGUUAGGAAUG against SH3BGRL3 | -0.0213
75 | UUUGGUAACCUCUAGGUGC against RUFY2 | 0.0818
76 | AACAGGCUCAGGGAUAUUG against MORN2 | -1.84
77 | UAGAGCACAGGAUAGAACC against RAP1GAP | 0.295
78 | AUAGUACACGAUGAACUCG against RAMP3 | -0.177
79 | UUCUCAUCACUUGUAGCCU against ANKRD36C | 0.48
80 | AGUCAUAUCAUUUAUAGUG against FOXQ1 | -0.473
81 | UCCGUGAGAACUCAUAAGG against TG | -0.13
82 | ACAGUUAUUCUGUCCAUCG against LDLRAD3 | -6.33
83 | UUAAUUCUCGGAUGUGCUC against ANXA11 | 0.143
84 | UUUCCGAAAAUUUAGUGGG against ATAD2 | 0.659
85 | UGACUGUUCACGGAAUUCU against TGM3 | -0.755
86 | UAUGUUCAGCUCGCAUUUC against CMAS | 0.259
87 | AAUUCCAUGAGGGCCUUCC against CDKN2AIPNLP1 | -2.53
88 | UGAGGUUAAAGAAGGUGAC against HRH3 | -0.214

Row | Sequence | seed-corrected z-score
89 | UGUCCUACCACAGUCUUCA against LINC00703 | -0.2
90 | UAUACGUAAUGAAAGUUUC against SNX7 | 0.211
91 | UUUCCUAUUCACAAGAGCG against FHIT | 1.2
92 | AACGGUAGAAGCUGCAUGC against NOP58 | -1.46
93 | AAGGAUAUUAAGAAGAAUC against ARMCX1 | 0.793
94 | UGAGGUACUCGCUUUCCUG against TCTE1 | -0.587
95 | UUCCAGUUAAACUGUAGCC against LOC643770 | -2.78
96 | UAUGGUUACAAAGGGAACU against ZNF669 | 0.508
97 | UGUUCUAUGAGGCAAGAUG against ZGRF1 | 0.286
98 | UUGCGGGUGACAAUCUCCC against CROCC | 0.165
99 | UACUUUGUUAUAGGAUCUC against CWC22 | -0.653
100 | UUAUAAAAUUUGGUGAUGG against CNNM2 | -2.17
101 | UUCUAAACAACUCUUGGAC against RPUSD4 | -0.962
102 | UUUCUUAGGUGUAUUGACC against PRDX1 | -1.23
103 | AUCACGUUUAUGUCCAUUG against BMPER | -0.464
104 | UUUCAAUCUUGUCUGAGGC against COX11 | -0.764
105 | UCCAGUAGCACCAUAGUUC against ZNF449 | -0.629
106 | UGAUCUACCUGCUUGUGCC against USP17L9P | -0.147
107 | UAUCUUGAGAGGUGCCUCC against THRAP3 | 1
108 | UAGAGGAUAAUGUUCUCGG against ABHD17C | -12.1
109 | UCUGCGAUCAGUACCACUG against RBBP4 | 0.278
110 | UAUAACAGCAGUAUCUGUC against TMEM215 | 0.183

Row | Sequence | seed-corrected z-score
111 | UUAGUUGCUGACUUUCUCC against TRAPPC9 | -2.06
112 | UCCUUGUCCACAUGGAGAC against CREBZF | -1.01
113 | AGCAGCAUCAUUCUCAUGU against LOXL4 | 0.376
114 | AGAGCACUGAGUAGAAUGC against MFSD9 | -1.44
115 | UUGGGUAAAAGACAGUUGA against TKT | -0.555
116 | AAACCUAAGAAUACAAGUU against SAR1A | 0.849
117 | UCAAUUGAUUCCUCAAUUC against MCM6 | 0.575
118 | UUCGUAAGUGGUCCAGUUC against GSE1 | 1.07
119 | UUCCCUUUCACGUCCAUGU against WFIKKN2 | -0.0396
120 | UUCGAUGAAAUGAUUUUCC against ZNF418 | 0.719
121 | UUCUGUAUCUGCUCCUUGU against PFDN2 | 1.09
122 | UGUAGUACACUCUUGUUCU against GOLGA8G | -0.318
123 | AAUCUUGUUAUGCUCAUGG against ZBTB47 | -0.317
124 | UUCUCUUCUUUAGUCAGUG against SKA2P1 | -2.33
125 | AACAUCACCAAAUAGCUGG against LIMS1 | 0.191
126 | AAUCGCAUUGUUCAUGUCC against OR6K3 | -1.67
127 | UGGACUCCUACAUUACUGC against EFCAB13 | 0.0128
128 | ACCGUUAAACUUGUAAUCG against ZFYVE9 | 0.0151
129 | UCUGCUCCAAUAAUCCGGC against ANKS6 | 0.347
130 | AUCUUGGUAACAAACUUGG against TRPV4 | -3.43
131 | UUCUGGUUUGUUUUCAGGC against BAG3 | -2.98
132 | UUUGGAAUCAUCCAGGAAA against C8orf82 | 0.192
